Source: the supplement of paper PMC11634586
Unmarked numbers belong to inactive results.

The molecules below were run on NCI-H1688 (assay: inhibition of cell viability relative to untreated control (fraction); higher = stronger growth inhibition, active = 0.5 or more). Conditions: 30 µM; 24 h.
How it was run: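 NCI-H1688 small cell lung cancer cells were seeded at 3 × 10^3 cells/well in 96-well plates and treated 24 h later with a natural compound library (TargetMol) at 30 µM for 24 h, at 37°C with 5% CO2. Viability was read in triplicate with Cell Counting Kit-8 as absorbance at 450 nm. Inhibition of cell viability is expressed as a fraction, derived from viability normalised to the untreated control.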

SMILES | inhibition of cell viability
O=C(O)c1cc(O)c2c(c1)[C@@H]([C@H]1c3cc(C(=O)O)cc(O)c3C(=O)c3c(O[C@@H]4O[C@H](CO)[C@@H](O)[C@H](O)[C@H]4O)cccc31)c1cccc(O[C@@H]3O[C@H](CO)[C@@H](O)[C@H](O)[C@H]3O)c1C2=O [Sennoside B] | -0.103
C=C(C)[C@@H]1CC[C@]2(C)CC[C@]3(C)[C@H](CC[C@@H]4[C@@]5(C)CC[C@H](O)C(C)(C)[C@@H]5CC[C@]43C)[C@@H]12 [Lupeol] | 0.287
COC(=O)/C=C/c1ccc(O)cc1 [Methyl 4-hydroxycinnamate] | -0.109
O=C(O)/C=C/CCCCCCCO [10-Hydroxy-2-decenoic acid] | 0.323
Oc1cc2c(cc1O)[C@@H]1c3ccc(O)c(O)c3OC[C@]1(O)C2 [Hematoxylin] | 0.0369
O=c1c(-c2ccc(O)cc2)coc2cc(O)ccc12 [Daidzein] | 0.0274
COC(=O)[C@H]1[C@H]2C[C@@H]3c4[nH]c5cc(OC)ccc5c4CCN3C[C@H]2C[C@@H](OC(=O)c2cc(OC)c(OC)c(OC)c2)[C@@H]1OC [Reserpine] | 0.981 (active)
C=CCc1ccc(O)c(-c2ccc(O)c(CC=C)c2)c1 [Honokiol] | 0.844 (active)
CC(C)=CCC/C(C)=C/CC/C(C)=C/CC/C(C)=C/CC1=C(C)C(=O)c2ccccc2C1=O [Menatetrenone] | -0.0024
CC1(C)[C@@H](O[C@H]2O[C@H](C(=O)O)[C@@H](O)[C@H](O)[C@H]2O[C@@H]2O[C@H](C(=O)O)[C@@H](O)[C@H](O)[C@H]2O)CC[C@]2(C)[C@H]3C(=O)C=C4[C@@H]5C[C@@](C)(C(=O)O)CC[C@]5(C)CC[C@@]4(C)[C@]3(C)CC[C@@H]12 [Glycyrrhizin (Glycyrrhizic Acid)] | -0.0055
